High-throughput results deposited in PubChem BioAssay by NMMLSC.
A selection: hits, their analogues and other compounds. The true share with any hit is near 0.4%.
Rac1 wt modul: wildtype Rac1 GTP binding modulators, primary screen, biochemical, GST-Rac1 beads, flow cytometry, multiplex | Ras-related C3 botulinum toxin substrate 1 (Homo sapiens), P63000 | fluorescent GTP binding; actives lie on both sides; 0 = cold GTP competed, 100 = untreated | GTP binding activity (% of control), % at 10 µM | hit rate 0.27% among 190,000 | AID 757, 2007;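 active means GTP binding activity at least 20 points away from the 100% control level, either lower or higher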
Rab2 wt GTP: modulators of GTP binding to Rab2A wildtype, primary screen, biochemical, dog, bead-based flow cytometry, multiplex; Ras-related protein Rab-2A (Canis lupus familiaris), P61105; GST-Rab2 wt beads, Bodipy-GTP binding; GTP binding activity, % at 10 µM; hit rate 0.19% among 190,000; AID 760, 2007;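 active means GTP binding activity at least 20 points away from 100%, either lowered or raised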;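 further: 0% = beads with excess unlabeled GTP and 100% = no-compound control corrected for plate trend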
Cdc42 wt: modulators of GTP binding to wildtype Cdc42, primary screen, biochemical, multiplex bead flow cytometry, Bodipy-GTP. percent activity (GTP binding), % at 10 µM. GST-Cdc42 beads; actives lie on both sides. Cell division control protein 42 homolog (Homo sapiens), P60953. hit rate 0.2% among 190,000. AID 761, 2007;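 active means percent activity GTP binding at least 20 points away from the 100% baseline, either down as inhibitor or up as activator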;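 further: median bead fluorescence of bound Bodipy-FL-GTP at 100 nM; 0% = excess unlabeled GTP control and 100% = no compound control; below 100% means less GTP binding so inhibitor and above means activator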
Target sequence (P60953 whole entry, looked up): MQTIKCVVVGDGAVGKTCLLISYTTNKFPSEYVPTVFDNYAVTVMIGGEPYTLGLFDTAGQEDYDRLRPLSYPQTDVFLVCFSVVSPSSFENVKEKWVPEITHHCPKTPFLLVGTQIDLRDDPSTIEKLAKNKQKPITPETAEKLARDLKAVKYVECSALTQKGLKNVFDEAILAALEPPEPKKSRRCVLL
Rab7 wt GTP bind: modulators of GTP binding to Rab7, primary screen, biochemical, wildtype, multiplex bead flow cytometry; hit rate 0.055% among 190,000; Rab7 GTPase wild type (dog), Bodipy-FL-GTP binding; GTP binding activity (percent of control), % at 10 µM; GST-Rab7 beads, fluorescent GTP binding; actives lie on both sides; untreated = 100%, excess cold GTP = 0%;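 active means fluorescent GTP binding to Rab7 beads changed by at least 20 points from the 100% baseline, either direction, mostly lower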;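 further: median green fluorescence of bound Bodipy-FL-GTP per Rab7 bead population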
Rac1 mut GTP: GTP binding modulators of activated mutant Rac1, primary screen, biochemical, bead-based flow cytometry, multiplex, fluorescent GTP; GST-Rac1 activated beads; actives lie on both sides; 100% means binding = to untreated wells; percent activity (GTP binding), % at 10 µM; hit rate 0.11% among 190,000; AID 764, 2007;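 active means GTP binding at least 20 percentage points away from the 100% baseline, in either direction, so actives lie on both sides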
HRas wt GTP: modulators of GTP binding to HRas wildtype, primary screen, biochemical, bead-based flow cytometry, multiplex. GST-Ras wt beads, Bodipy-FL-GTP binding; actives lie on both sides. GTP binding activity, % at 10 µM. hit rate 0.14% among 190,000. AID 759, 2007;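 active means GTP binding activity at least 20% away from the 100% baseline, either lowered as inhibitor or raised as activator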;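 further: 0% = unlabeled GTP competition control and 100% = no-compound control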
Target sequence (P01112 whole entry, looked up): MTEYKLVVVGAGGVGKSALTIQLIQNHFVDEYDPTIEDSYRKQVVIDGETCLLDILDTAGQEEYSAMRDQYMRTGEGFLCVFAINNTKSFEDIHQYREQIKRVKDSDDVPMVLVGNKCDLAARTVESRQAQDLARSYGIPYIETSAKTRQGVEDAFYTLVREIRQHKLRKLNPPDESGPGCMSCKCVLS
The depositor's hits bear a star; ? = inconclusive; [ ] = remark or other dose.

SMILES | Rac1 wt modul | Rab2 wt GTP | Cdc42 wt | Rab7 wt GTP bind | Rac1 mut GTP | HRas wt GTP
CCn1c2ccccc2c2nc3ccccc3nc21 | 101 | 100 | 98 | 102 | 98 | 101
Cc1ccc(-c2ccc(/C=C3\SC(N4CCOCC4)=NC3=O)o2)cc1 | 76* | 88 | 87 | 90 | 90 | 85
O=C(CSc1nnc(-c2ccncc2)n1Cc1ccccc1)NC1CCCc2ccccc21 (stereo not drawn) | 101 | 97 | 101 | 97 | 100 | 102
Cc1cc(C)cc(OCC(=O)Nc2nonc2NC(=O)COc2cc(C)cc(C)c2)c1 | 97 | 95 | 96 | 95 | 95 | 94
CCOC(=O)c1c(NC(=O)/C=C/c2ccc3c(c2)OCO3)sc(C)c1CC | 87 | 85 | 83 | 92 | 77* | 91
O=C(Nc1cccc2ccccc12)c1cnccn1 | 90 | 67* | 73* | 75* | 77* | 71*
CCn1c2ccccc2c2nc3cc(C(=O)O)ccc3nc21 | 77* | 84 | 83 | 98 | 87 | 85
Cc1ccc(S(=O)(=O)c2cc3c(=O)n4ccccc4nc3n(C)c2=N)cc1 | 93 | 78* | 82 | 93 | 91 | 79*
CCOC(=O)c1c(NC(=O)C(=O)N/N=C/c2ccc(OCC)cc2)sc2c1CCCCC2 | 104 | 99 | 97 | 97 | 99 | 102
CCOC(=O)c1cnc2nc(C)nn2c1N | 95 | 99 | 92 | 100 | 95 | 97
C/C(=N/NC(=O)CNc1ccc(Cl)cc1C)c1ccc(C)cc1 | 101 | 105 | 104 | 109 | 97 | 98
CCn1c(=N)c(S(=O)(=O)c2ccc(C)cc2)cc2c(=O)n3ccccc3nc21 | 74* | 84 | 81 | 95 | 90 | 84
Cn1cccc1/C=C1\SC(=S)N(NC(=O)c2ccccc2Cl)C1=O | 78* | 83 | 88 | 90 | 89 | 89
COCCN(CCOC)C(=O)c1ccc(SCc2ccc(C)cc2)c([N+](=O)[O-])c1 | 97 | 93 | 93 | 98 | 91 | 98
c1ccc(Cn2c(NCc3ccncc3)nc3ccccc32)cc1 | 100 | 95 | 97 | 97 | 97 | 100
COc1cc(/C=N/Nc2nncn2/N=C/c2ccc(O)c(OC)c2)ccc1O | 75* | 79* | 77* | 91 | 86 | 76*
COC(=O)c1cccc(NC(=O)c2nn(C)c(=O)c3ccccc23)c1 | 72* | 79* | 73* | 92 | 81 | 77*
OC(c1cccc(OCc2ccccc2)c1)c1nnc(-c2ccccc2)o1 (stereo not drawn) | 103 | 97 | 100 | 98 | 95 | 97
COc1ccc(CNc2nc3ccccc3n2Cc2ccc(C)cc2)cc1OC | 142*[activator] | 123*[activator] | 131*[activator] | 115 | 125*[activator] | 121*[activator]
COc1ccc(OC)c(S(=O)(=O)NC(N)=NCCc2ccccc2OC)c1 | 97 | 100 | 94 | 97 | 97 | 95
Cc1ccc(C(=O)Nc2ccnc(-c3cccnc3)n2)cc1 | 89 | 94 | 94 | 92 | 94 | 94
COc1ccc(Cl)cc1NC(=O)CN1CCc2ccccc21 | 96 | 98 | 97 | 105 | 95 | 98
COc1cccc(Oc2nnnn2-c2ccccc2)c1 | 104 | 99 | 99 | 98 | 99 | 99
Cc1ccc(CS(=O)(=O)c2ccccc2-c2nnc(-c3ccc(Cl)cc3)o2)cc1 | 93 | 86 | 93 | 77* | 90 | 80
CCOc1ccc(Cn2c3ccc(OC)cc3c3nc4ccccc4nc32)cc1 | 124*[activator] | 130*[activator] | 103 | ? | 115 | 119
SMILES | Rac1 wt modul | Rab2 wt GTP | Cdc42 wt | Rab7 wt GTP bind | Rac1 mut GTP | HRas wt GTP
Nc1c(S(=O)(=O)c2cccs2)c2nc3ccccc3nc2n1/N=C/c1cccc(O)c1 | 64* | 46* | 45* | 73* | 64* | 47*
O=c1c2ccc([N+](=O)[O-])cc2ncn1CCOc1ccccc1 | 76* | 79* | 84 | 95 | 87 | 81
COc1ccccc1CNC(=O)c1c(N)n(CCCN2CCOCC2)c2nc3ccccc3nc12 | 78* | 82 | 80 | 87 | 86 | 84
O=c1c2ccccc2nc2ccc(NCc3cccs3)nn12 | 74* | 74* | 76* | 91 | 88 | 79*
COc1cc2c(cc1OC)-c1cc(NCc3ccccn3)nc(=O)n1CC2 | 83 | 80 | 79* | 87 | 84 | 79*
COc1ccc(-c2csc(C3=C(O)CN(C(C)C)C3=N)n2)cc1OC | 73* | 76* | 73* | 97 | 86 | 76*
COc1ccccc1C(=O)Nc1nc(-c2ccc3c(c2)OCCO3)cs1 | 78* | 81 | 78* | 94 | 78* | 87
COc1ccc(Cl)cc1NC(=O)CCNC(=O)OCc1ccccc1 | 91 | 96 | 90 | 99 | 92 | 95
COc1ccc(CN(CC2CCCO2)C(=O)c2cc3sccc3n2C)c(OC)c1 (stereo not drawn) | 97 | 99 | 95 | 103 | 94 | 99
COc1cc(/C=N/Nc2ccccc2C(F)(F)F)ccc1O | 94 | 97 | 90 | 103 | 93 | 94
CN1CCN(c2ccccc2NC(=O)c2ccc(-c3cccc([N+](=O)[O-])c3)o2)CC1 | 123*[activator] | 106 | 108 | 106 | 107 | 107
Cc1cc(Br)ccc1OCCn1ccnc1 | 105 | 98 | 105 | 103 | 100 | 101
C/C=C/c1ccccc1OCc1ccc(C(=O)O)o1 | 194*[activator] | 149*[activator] | 161*[activator] | 134*[activator] | 146*[activator] | 145*[activator]
Cc1ccc2c(c1)c1nnc(SCC(=O)Nc3cccc(Cl)c3C)nc1n2CC(=O)O | 74* | 83 | 82 | 89 | 83 | 82
CC(C(=O)Nc1cccnc1)C1Sc2ccccc2NC1=O (stereo not drawn) | 94 | 96 | 94 | 100 | 96 | 95
O=[N+]([O-])c1cc(Br)c(O)c(C=Nc2ccc(N3CCOCC3)cc2)c1 | 84 | 87 | 79* | 97 | 84 | 88
Cc1ccc(NC(=O)CN2C(=O)S/C(=C\c3ccc(-c4cccc(C(=O)O)c4C)o3)C2=O)cc1C | 84 | 82 | 79* | 97 | 82 | 89
O=C(Nc1sc2c(c1C(=O)O)CCCCC2)c1ccccc1 | 80 | 81 | 78* | 89 | 77* | 82
